According to the supplement of paper PMC6555819:

Experiments:
Test in all cases: PBM binding z-score (relative to random genomic background probes); higher = stronger binding; sequences stand for … in GC…GCGATTGACAGCGTAGAATGAAGG
[1] = test system: RARg homodimer (NR concentration 270 nM)
Summary of the method: (§1)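 Regression normalization was applied to scanned fluorescence from custom Agilent 4×180K protein-binding microarrays. Before scanning, arrays were incubated 1 h with ligand-free nuclear receptor dimers, and binding was detected with antibodies against each partner (one per run). Binding z-scores use the random background probes as reference.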

[2] = test system: RXRa DBDmut IVT, anti-RXR (DBD mutation: RXRa K156A/R161A, NR concentration 90 nM)
Summary of the method: as §1

[3] = test system: THRa:RXRa (NR concentration 90 nM, RXRa partner concentration 90 nM)
Summary of the method: as §1

[4] = test system: THRa homodimer (NR concentration 90 nM)
Summary of the method: as §1

[5] = test system: VDR homodimer (NR concentration 270 nM)
Summary of the method: as §1

Sequence | PBM binding z-score [1] | PBM binding z-score [2] | PBM binding z-score [3] | PBM binding z-score [4] | PBM binding z-score [5]
CCTTACGGGTCACGAGGTCATAGCACGACGAGCG | 6.74 | 3.05 | 4.58 | 3.43 | 4.83
CCTTAGGGGTCACGAGGTTATAGCACGACGAGCG | 8.18 | 4.14 | 4.53 | 1.8 | 4.55
AGTCAAAGGTCATCTAGGTAACGTAAGATATGCT | 7.77 | 3.31 | 4.7 | 1.42 | 2.52
CAAAATAGGTCAAAGGTCAAAGTCGAGCCAACCA | 7.97 | 2.84 | 4.79 | 1.18 | 2.93
CAAACGAGGTCACGAAAGGTCAAAGTCGAATGAC | 9.89 | 4.62 | 5.28 | 4.41 | 6.31
CCTGCTAGGTCAAAGGTCAGCTAAAGCAGCTCGC | 7.57 | 2.83 | 4.6 | 1.41 | 1.75
CAAACGAGGTCAAAGGTCAAAGTCGAGCCAACCA | 8.66 | 4.97 |  | 3.26 | 6.2
TATACAGGGTCAAAGGTCAGAGTACGAATGTCGA | 7.28 | 3.34 |  | 1.79 | 4.33
CAAACGAGGTCACAGAGGTCAAAGTCCGTGCGTA | 9.3 | 4.98 |  | 5.02 | 10.5
CGTCCGAGGTCAAGGTCAGTGAAAGAGACTCGAA | 7.79 | 4.19 | 4.37 | 3.97 | 4.69
CGTCCAAGGTCAAAGGTCATTGAAGAGATGACGG | 8.52 | 4.24 |  | 3.04 | 5.06
CCTTAGGGGTCAAGGTTATAGCACGGGTGGTACG | 7.42 | 3.5 | 4.36 | 1.39 | 4.22
CGTCAAAGGTCATAGGAGGTCAGTGAAGACAGAT | 8.6 | 3.88 |  | 1.85 | 3.84
CCTACTGGGTCAAAGGTCATTGATTCCAATGCTC | 5.88 | 2.87 | 4.52 | 1.69 | 3.95
CGTCCAAGGTCAAAGGTCAATGAAGAGATGACGG | 8.5 | 3.93 |  | 2.5 | 3.6
TCTCGGAGGTCACGAAAGGTCAGAGCTCGACATC | 9.26 | 3.38 |  | 2.36 | 3.58
GCTTAGGGGTCAAAGGTTATAGCATGAATAGAAT | 7.06 | 4.82 | 4.68 | 0.683 | 4.44
TCTAGTAGGTCAAAGGTCACACACTCGAAATGCG | 7.76 | 2.77 | 4.73 | 2.3 | 3.32
CCTTAGGGGTCACTCCAGGTTATAGCATCGGAGT | 7.07 | 4.21 |  | 0.963 | 4.35
ATCGAAAGGTCAACGAGGTGAGTATACACCGTTT | 8.92 | 3.23 | 4.42 | 1.96 | 3.29

Sequence | PBM binding z-score [1] | PBM binding z-score [2] | PBM binding z-score [3] | PBM binding z-score [4] | PBM binding z-score [5]
AATACGGGGTCATCGTAGGCCAGAGTACGCACAG | 7.15 | 4.86 | 4.99 | 2.62 | 6.13
CAAACTAGGTCAAAAGGTCAAAGTCCGCTTCCCG | 8.65 | 2.66 | 4.48 | 1.87 | 3.77
CAAACGAGGTCACCGGAAGGTCAAAGTCCGCATG | 8.7 | 4.24 |  | 4.61 | 6
TGTCAAAGGTCAAAGGTAACGTAAGTATCCACAC | 8.8 | 3.15 | 4.47 | 0.695 | 2.81
CGTCAAAGGTCAATGCTAGGTCAGTGAAAGCATT | 8.73 | 3.76 | 4.77 | 1.42 | 2.5
ACTCGGAGGTCAAAGGTCAGAGCTACGCCAGTGA | 8.15 | 3.82 |  | 1.5 | 3.99
TTACCAAGGTCAAAGGTCGTTGATGCACGCCTTG | 6.63 | 3.96 | 4.73 | 2.76 | 4.36
ATCGAAAGGTCATGAGGTGAGTATACAGAAAGGC | 8.01 | 3.11 | 4.37 | 1.95 | 2.68
CAAACGAGGTCAAGAGGTCAAAGTCCGCTTCCCG | 8.65 | 4.19 |  | 4.11 | 6.32
CAAACGAGGTCAAGGTCAAAGTCGGTTTGTGCCA | 8.18 | 4.52 |  | 4.79 | 6.15
GCTTACGGGTCAAAGGTCATAGCATGAATAGAAT | 7.46 | 3.56 |  | 1.04 | 3.19
CAAAATAGGTCACCGGAAGGTCAAAGTCCGCATG | 8.46 | 2.03 | 4.65 | 1.82 | 3.41
CCTTAGGGGTCACTGACAGGTTATAGCATTTGGA | 7.67 | 4.43 | 4.27 | 0.822 | 3.55
TGTCAAAGTTCAAAGGTCACGTAAGTATCCACAC | 9.03 | 4.57 |  | 1.88 | 5.69
CAAACAAGGTCACCGGAAGGTCAAAGTCCGCATG | 8.72 | 4.24 |  | 4.44 | 5.94
ACTTAGGGGTCAACGAGGTTATAGCACGCGTATA | 7.64 | 4.82 |  | 1.8 | 6.45
TCTAGTCGGTCAAAGGTCACACACTCGAAATGCG | 7.3 | 1.78 | 4.13 | 2.24 | 2.75
AGAACGAGGTCACGCTGAGTTGATAGCAGAGTAG | 7.61 | 4.36 | 4.37 | 3.59 | 5.15
CAAACAAGGTCAAAGGTCAAAGTCGAGCCAACCA | 8.75 | 4.5 |  | 2.79 | 5.62
